Screening data (PubChem)
PfG6PD inh: PfG6PD (Plasmodium falciparum) enzyme inhibition; PfGluPho enzyme, NADPH resazurin-diaphorase fluorescence; inhibition, % at 20 µM; 350,000 compounds, 0.78% hits; AID 504690;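 active = inhibition reaching at least a set limit at 20 µM in the primary screen, cut at about 59% in these data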;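 note: 0% = DMSO wells with substrate and 100% = DMSO wells lacking glucose-6-phosphate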
PfM18AAP inh: PfM18AAP enzyme inhibition; recombinant PfM18AAP, H-Glu-NHMec fluorogenic cleavage; 290,000 compounds, 1.2% hits; inhibition, % at 7.35 µM;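 active = inhibition above the campaign mean inhibition over all tested compounds plus 3 SD, cut at about 28% in these data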;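 note: 0% = plate median of test compound wells and 100% = 2 mM ZnCl2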
ALR inh: human ALR oxidase inhibition via reduced H2O2 | P55789 | purified ALR, DTT oxidation, H2O2 HRP-luminol luminescence | inhibition, % (no concentration beside the values) | 290,000 compounds, 3.8% hits | AID 485317;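 active = mean replicate inhibition above about 79%, with every replicate also reaching it, limit read from the data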
Target sequence (P55789 whole entry, looked up): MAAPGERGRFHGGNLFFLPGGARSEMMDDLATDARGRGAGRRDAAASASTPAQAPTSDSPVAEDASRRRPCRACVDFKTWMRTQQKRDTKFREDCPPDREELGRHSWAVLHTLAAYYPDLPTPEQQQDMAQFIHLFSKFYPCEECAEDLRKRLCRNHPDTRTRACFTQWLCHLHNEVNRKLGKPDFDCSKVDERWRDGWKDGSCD
Cardio protect: protects H9c2 cardiomyocytes from peroxide injury; 360,000 compounds, 0.63% hits; protection from H2O2 cell death, % at 20 µM; H2O2 injury protection, ATPLite, 2 h;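 active = compounds giving at least 50% protection of heart cells from peroxide-induced death in the single-dose screen, raw or plate-pattern-corrected value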;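 note: 0% = DMSO wells with peroxide and 100% = DMSO wells without peroxide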
PHOSPHO1 block: inhibitors of human PHOSPHO1 phosphatase; recombinant PHOSPHO1, absorbance phosphatase assay; inhibition, % at 13.3 µM; 290,000 compounds, 1.1% hits; in the data active = inhibition above about 60%
Target sequence (Q8TCT1 whole entry, looked up): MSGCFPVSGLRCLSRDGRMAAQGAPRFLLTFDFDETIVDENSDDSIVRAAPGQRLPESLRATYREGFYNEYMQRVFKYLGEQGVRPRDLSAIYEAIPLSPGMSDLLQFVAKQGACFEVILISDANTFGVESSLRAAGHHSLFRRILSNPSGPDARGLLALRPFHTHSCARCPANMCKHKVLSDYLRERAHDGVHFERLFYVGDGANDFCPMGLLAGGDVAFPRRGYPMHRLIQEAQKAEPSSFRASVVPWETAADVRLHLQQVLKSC
* hit, by the source's call; u = inconclusive; x = no result shown. A selection: hits, their analogues and other compounds. The true share with any hit is near 5.6%.

SMILES	PfG6PD inh	PfM18AAP inh	ALR inh	Cardio protect	PHOSPHO1 block
COc1ccc(NC(=O)CN2C(=O)COc3ccc(S(=O)(=O)N4CCOCC4)cc32)cc1Cl	4	0	-6	4	7
CCOC(=O)C1=C(C)NC(C)=C(C(=O)OCC)C1C(=O)OCC(=O)NCCc1ccccc1	10	x	-16	7	x
C[n+]1ccc(/C=C/c2cccs2)cc1	0	-16	-8	0	74*
Cc1cn(CCC(=O)Nc2ccc(N3CCOCC3)cc2)c2ccccc12	-18	1	82*	-1	45
Cc1csc(NC(=O)CSC2=NCCS2)n1	1	-5	99*	2	51
Cc1csc(NC(=O)CSc2nnc(C)s2)n1	5	-9	-4	24	25
C[C@H]1CN([C@@H](C)CO)C(=O)CCCn2cc(nn2)CO[C@@H]1CN(C)C(=O)Nc1ccc(N2CCCCC2)cc1	1	x	x	-3	x
Cc1nc(N2CCC(C)CC2)c2c(C)c(C(=O)Nc3ccc(C)c(F)c3)sc2n1	6	-1	0	-2	-16
CC1(C)Oc2ccc3ccc(=O)oc3c2/C(=C/NNC(N)=S)C1=O	-28	13	88*	6	33
COC(=O)c1sccc1NC(=O)Nc1ccccc1OC	48	-3	17	8	34
CC1(C(=O)O)CCCN1C(=O)c1cccc(C(F)(F)F)c1 (stereo unspecified)	x	x	x	-6	x
O=C(Nc1n[nH]c(=S)s1)c1ccc2ccccc2c1	43	7	98*	-2	-36
Cc1ccc(CSC(Nc2ccc(F)cc2)=C(C#N)C#N)cc1	-36	-1	-8	-15	13
CCSc1nc2sc3c(c2c(=O)n1C1CCCCC1)CCN(C)C3	10	x	x	-13	60*
COc1ccc(-c2n[nH]c(=S)o2)c(OC)c1	10	-3	90*	6	103*
COc1cc(/C=N/n2cnnc2)ccc1OC(=O)c1ccncc1	-13	6	98*	-1	-8
O=C(CSc1ccc2ccccc2n1)N/N=C/c1ccc(O)cc1	14	-1	99*	-12	20
O/N=C(\Cc1cscn1)c1ccc(O)cc1O	-5	-2	82*	6	-42
O=[N+]([O-])c1cc(/C=N/O)ccc1N1CCCC1	-12	-8	92*	6	2
CC(C)(C)c1ccc(C(=O)NCCC(=O)Nc2ccc3c(c2)OCCO3)cc1	2	x	x	-10	x
CCOC(=O)N1CCN(C(=O)CSc2nc3c(cnn3-c3ccc(C)cc3)c(=O)[nH]2)CC1	-18	2	18	51*	20
CSc1cccc(NC(=S)N2CCC(N(C)C(C)C)CC2)c1	5	11	-1	-2	28
CCCSc1nc(O)c(C2OC(=O)c3c2ccc(OC)c3OC)c(=O)n1C (stereo unspecified)	-13	6	u	1	-8
CCOC(=O)c1c(-c2ccccc2)[nH]c2ccc(O)cc12	5	9	98*	-5	-27
COc1cccc(CNS(=O)(=O)c2ccc3c(c2)N(C(C)=O)CCO3)c1	-3	-5	-1	2	15
SMILES	PfG6PD inh	PfM18AAP inh	ALR inh	Cardio protect	PHOSPHO1 block
O=C(CC(SCc1ccco1)c1ccc(O)cc1)c1cccs1 (stereo unspecified)	-3	25	96*	-23	23
CNS(=O)(=O)c1ccc2ccccc2c1	11	4	-9	3	20
O=C(c1ccc(Br)o1)N1CCN(c2ccc3nnc(-c4ccc(F)cc4)n3n2)CC1	21	-6	-1	52*	10
COc1ccc(/C=C2/SC(c3ccc(C)cc3)=NC2=O)cc1OC	48	7	-3	11	74*
CC(=O)NNc1nc(-c2ccc(C)cc2)cs1	20	26	83*	-1	-85
O=C1OCc2ccc([N+](=O)[O-])cc21	-6	x	x	1	x
CC(=O)NC(=S)NNC(=O)COc1ccc(Br)cc1	21	13	x	-4	61*
CC1CCN(C(=O)c2ccc3c(Cl)c4c(nc3c2)CCCC4)CC1	1	2	7	-2	-17
CCOc1ccc(CCNC(=O)CS(=O)Cc2nc(-c3ccccc3Cl)oc2C)cc1OCC (stereo unspecified)	-2	5	99*	4	10
CCN(CC)c1ccc(C=C2C(=O)OC3(CCCCC3)OC2=O)cc1	1	6	u	3	30
CN1CCN(CCCNC(=O)C2CCN(c3nnc(-n4cccc4)s3)CC2)CC1	4	-7	-19	12	29
O=C(Nc1cccc(Cl)c1)c1nc[nH]c1C(=O)NCCCCNC(=O)c1[nH]cnc1C(=O)Nc1cccc(Cl)c1	4	x	-6	74*	x
COc1ccc(C2(C(=O)Nc3ccc(C)cc3)CCOCC2)cc1	18	-14	6	-4	46
CCN(CC)CCCn1c2c(c(SCC(=O)Nc3ccc(F)c(F)c3)nc1=O)CCC2	-3	x	98*	7	x
Cc1ccccc1NCc1ccccc1O	6	-5	100*	-27	18
C=CCNC(=O)/C(C#N)=C\c1cc(Cl)c(O)c(OCC)c1	20	24	28	2	-6
Nc1cc2c(cc1Br)[nH]c(=O)c1ccccc12	-31	x	x	17	x
CCN1CCN(C(=O)c2ccc3c(=O)n(CCc4ccccc4)c(=O)[nH]c3c2)CC1	2	-1	-2	-4	39
CCOc1ccc(CNc2ccc3c(c2)ncn3C)cc1	18	27	82*	7	-10
CCCCCCOc1ccc(/C(N)=N/O)cc1	-16	-4	99*	0	-14
CCN(CCO)c1ncnc2c1sc1nc(C(C)C)c3c(c12)CC(C)(C)OC3	49	3	-3	60*	37
